Measurements taken from PMC4336329 (PLoS ONE, 2015).
Hit rate of the full screen: of about 310,000 compounds, about 14,000 (4.5%) showed an effect of 50% or more. Effects have a minus sign here. The full list was thinned out, with strong results kept by preference.
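Note: peak tail current of the secondary pulse compared with the same well before compound.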

Each compound was assayed against human ether-à-go-go-related gene (hERG) potassium channel (human, UniProt Q12809) (assay: primary screen, population patch clamp on CHO cells stably expressing hERG; higher = less effect of the substance).
Sequence of human ether-à-go-go-related gene (hERG) potassium channel (Q12809 whole entry, looked up): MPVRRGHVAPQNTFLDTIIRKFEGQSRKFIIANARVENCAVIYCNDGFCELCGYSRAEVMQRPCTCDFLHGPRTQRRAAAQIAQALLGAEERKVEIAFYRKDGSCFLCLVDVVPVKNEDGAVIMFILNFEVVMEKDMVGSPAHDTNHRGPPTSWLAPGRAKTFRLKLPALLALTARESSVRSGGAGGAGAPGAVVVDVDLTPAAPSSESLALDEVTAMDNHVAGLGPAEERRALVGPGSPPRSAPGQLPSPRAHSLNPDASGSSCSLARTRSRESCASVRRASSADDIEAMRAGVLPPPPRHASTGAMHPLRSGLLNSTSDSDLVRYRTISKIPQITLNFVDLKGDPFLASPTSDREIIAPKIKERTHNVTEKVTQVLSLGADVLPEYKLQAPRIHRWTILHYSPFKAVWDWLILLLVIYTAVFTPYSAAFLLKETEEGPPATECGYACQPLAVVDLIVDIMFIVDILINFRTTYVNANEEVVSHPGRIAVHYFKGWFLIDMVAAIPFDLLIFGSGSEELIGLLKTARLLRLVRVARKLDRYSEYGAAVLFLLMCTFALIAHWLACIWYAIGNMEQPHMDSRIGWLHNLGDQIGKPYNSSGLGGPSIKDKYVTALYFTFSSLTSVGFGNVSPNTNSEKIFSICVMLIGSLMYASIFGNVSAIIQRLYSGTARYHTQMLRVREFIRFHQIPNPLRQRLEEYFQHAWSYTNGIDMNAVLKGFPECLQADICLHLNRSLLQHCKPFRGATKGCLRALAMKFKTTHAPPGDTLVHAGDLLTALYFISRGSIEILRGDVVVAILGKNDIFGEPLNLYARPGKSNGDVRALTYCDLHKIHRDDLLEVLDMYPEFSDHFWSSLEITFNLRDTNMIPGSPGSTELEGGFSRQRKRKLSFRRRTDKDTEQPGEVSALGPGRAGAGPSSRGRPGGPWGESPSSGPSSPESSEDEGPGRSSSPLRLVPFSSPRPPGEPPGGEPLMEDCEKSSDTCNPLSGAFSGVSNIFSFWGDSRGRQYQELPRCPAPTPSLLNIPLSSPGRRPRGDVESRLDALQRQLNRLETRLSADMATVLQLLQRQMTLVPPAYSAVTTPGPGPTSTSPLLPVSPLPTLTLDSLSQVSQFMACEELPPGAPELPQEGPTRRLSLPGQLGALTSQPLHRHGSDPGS
With `Cc1ccc(NS(=O)(=O)c2cccc(C(=O)N3CCN(C(=O)c4ccco4)CC3)c2)cc1` the “hERG current change (%, negative = inhibition) at 10uM” value was -36.8%. In the case of `COc1ccccc1-c1nc(SCC(=O)O)n[nH]1`, the “hERG current change (%, negative = inhibition) at 10uM” value was -1.65%. In the case of `Cn1c(SCC(=O)Nc2nc3ccccc3s2)nnc1-c1ccccc1`, the “hERG current change (%, negative = inhibition) at 10uM” value was 10.3%. In the case of `OC(COc1ccccc1)CN1CCN(c2ncccn2)CC1` (stereo not drawn), the “hERG current change (%, negative = inhibition) at 10uM” value was -22.9%. In the case of `COc1ccc2[nH]cc(C(=O)CN3CCC(C)CC3)c2c1`, the “hERG current change (%, negative = inhibition) at 10uM” value was -5.75%. In the case of `CC(C)N1CCN(Cc2ccc(Sc3nncn3C)o2)CC1CCO` (stereo not drawn), the “hERG current change (%, negative = inhibition) at 10uM” value was 22.9%. `COCCCn1cnnc1SCc1nc2sc(C(C)=O)c(C)c2c(=O)[nH]1` was tested, and the “hERG current change (%, negative = inhibition) at 10uM” value was -17%. For `Cl.O=S(=O)(NCC(c1ccco1)N1CCCCC1)c1ccccc1C(F)(F)F` (stereo not drawn), the “hERG current change (%, negative = inhibition) at 10uM” value was -6.8%. In the case of `O=C(COc1ccccc1)NCC(=O)Nc1ccncc1`, the “hERG current change (%, negative = inhibition) at 10uM” value was 1.26%. For `O=C(c1ccc(-c2ccccc2Cl)o1)N1CCN(c2ccccc2O)CC1`, the “hERG current change (%, negative = inhibition) at 10uM” value was 8.64%. For `Cc1nc2ccccn2c1C(=O)N/N=C/c1ccc(CNC(=O)C(=O)Nc2ccccc2)o1`, the “hERG current change (%, negative = inhibition) at 10uM” value was -50.3%. For `COc1ccc(N2CCN(c3ncnc4scc(-c5ccc(F)cc5)c34)CC2)cc1`, the “hERG current change (%, negative = inhibition) at 10uM” value was -0.492%. For `CN(C(=O)c1ccno1)c1nnc(-c2cnccn2)s1`, the “hERG current change (%, negative = inhibition) at 10uM” value was 6.99%. `COc1ccc(CN2CCC(C(=O)N(C)CCc3ccc(OC)c(OC)c3)CC2)c(OC)c1.O=C(O)C(=O)O` was tested, and the “hERG current change (%, negative = inhibition) at 10uM” value was -44.9%. In the case of `CCCN1CCC(=O)N([C@H](CO)CC(C)C)CC1`, the “hERG current change (%, negative = inhibition) at 10uM” value was 20%. With `CC(C1CCN(Cc2cn(C)nc2-c2cccc(Cl)c2)CC1)N1CCOCC1` (stereo not drawn) the “hERG current change (%, negative = inhibition) at 10uM” value was -26.9%. With `CC(C)C[C@@H]1NC(=O)[C@H](CO)NC(=O)c2cc([N+](=O)[O-])cc(I)c2OCC[C@@H](C(N)=O)NC1=O` the “hERG current change (%, negative = inhibition) at 10uM” value was 2.3%. `Cn1cccc1Cc1nnc(SCC(=O)NCCc2ccccc2)n1-c1ccc(F)cc1` was tested, and the “hERG current change (%, negative = inhibition) at 10uM” value was -21.6%. In the case of `COC(=O)c1ccccc1NC(=O)NCc1ccc2c(c1)OCO2`, the “hERG current change (%, negative = inhibition) at 10uM” value was -11.4%. `Cc1[nH]n(-c2ccc([N+](=O)[O-])cc2)c(=O)c1C=NCC1CCCO1` (stereo not drawn) was tested, and the “hERG current change (%, negative = inhibition) at 10uM” value was 0.91%. In the case of `Cc1cc(/C=C2\SC(=S)NC2=O)c(C)n1-c1ccccc1`, the “hERG current change (%, negative = inhibition) at 10uM” value was 14.6%. For `c1ccc(-n2cc(CN3CCC(N4CCOCC4)CC3)c(-c3ccc4c(c3)OCO4)n2)cc1`, the “hERG current change (%, negative = inhibition) at 10uM” value was -50.8%. For `CCOc1ccccc1N1CCN(C(=O)c2cn(CC3CCCCC3)nn2)CC1`, the “hERG current change (%, negative = inhibition) at 10uM” value was -9.95%. `CCOC(=O)N1CCN(CC(O)COc2c(C)cccc2C)CC1.Cl` (stereo not drawn) was tested, and the “hERG current change (%, negative = inhibition) at 10uM” value was -15.7%. `COC(=O)C1Cc2c([nH]c3ccccc23)C(C)N1` (stereo not drawn) was tested, and the “hERG current change (%, negative = inhibition) at 10uM” value was -9.61%. For `O=C(c1cn(CC2CCCCC2)nn1)N1CCN(c2ccc(F)cc2)CC1`, the “hERG current change (%, negative = inhibition) at 10uM” value was -52.5%. For `O=C(CSc1nnc(-c2cccs2)n1Cc1ccco1)Nc1ccc2c(c1)OCO2`, the “hERG current change (%, negative = inhibition) at 10uM” value was -14.6%. With `O=C(CCN1CCN(C/C=C/c2ccccc2)CC1)Nc1cccc(F)c1` the “hERG current change (%, negative = inhibition) at 10uM” value was -77.9%. With `CCN(CC(=O)Nc1ccc(OC)cc1)CC(=O)Nc1ccc(Br)cc1F` the “hERG current change (%, negative = inhibition) at 10uM” value was -67.4%. For `COCCNC(=O)CN(c1ccc(OC)c(OC)c1)S(=O)(=O)c1ccc(C)cc1`, the “hERG current change (%, negative = inhibition) at 10uM” value was -8.68%. With `Oc1ccc2ccccc2c1CN1CCOCC1` the “hERG current change (%, negative = inhibition) at 10uM” value was -6.06%. In the case of `COc1ccc(N2CCN(C(=O)CCc3nnc4ccc(N5CCOCC5)nn34)CC2)cc1`, the “hERG current change (%, negative = inhibition) at 10uM” value was -5.83%. For `Cc1ccccc1NS(=O)(=O)c1cccc2nonc12`, the “hERG current change (%, negative = inhibition) at 10uM” value was 2.34%. With `CCN(CC)C(=O)C1CCC(C)(C(=O)O)C1(C)C` (stereo not drawn) the “hERG current change (%, negative = inhibition) at 10uM” value was 3.91%. For `Cc1cc(C)n(C(=O)CCCC(=O)n2nc(C)cc2C)n1`, the “hERG current change (%, negative = inhibition) at 10uM” value was -4.17%. `COc1ccc(CNC(=O)[C@H](C)NC(=O)N2CCn3c2nc2ccccc23)cc1` was tested, and the “hERG current change (%, negative = inhibition) at 10uM” value was -57.7%. For `CCC(CC)COC(=O)C(C#N)c1nc2ccccc2nc1N1CCN(CC)CC1` (stereo not drawn), the “hERG current change (%, negative = inhibition) at 10uM” value was -72.7%. In the case of `CCc1nnc(NC(=O)CSc2nnc(-c3cccnc3)n2C)s1`, the “hERG current change (%, negative = inhibition) at 10uM” value was 13.6%. In the case of `CCOC(=O)N/N=C(\C)c1cccs1`, the “hERG current change (%, negative = inhibition) at 10uM” value was 20.2%. With `COc1ccc(S(=O)(=O)N2CCC(C(=O)N3CCc4ccccc4C3)CC2)cc1OC` the “hERG current change (%, negative = inhibition) at 10uM” value was -27.4%. With `CCCCCn1c2c(c(=N)c3ccccc31)CCC2.I` the “hERG current change (%, negative = inhibition) at 10uM” value was -71.2%. With `Cc1ccc(S(=O)(=O)NCC(c2cccnc2)N2CCN(Cc3ccccc3)CC2)cc1` (stereo not drawn) the “hERG current change (%, negative = inhibition) at 10uM” value was -73.1%. For `COC(=O)C1=C(C(=O)OC)[C@@H]2N(Cc3ccccc3)c3ccccc3[C@@]23C[C@@H](C(=O)OC)N(C(=O)NC2CCCCC2)C3=N1`, the “hERG current change (%, negative = inhibition) at 10uM” value was -12.1%. With `COc1ccccc1CN1CCC(CNS(=O)(=O)c2cc(-c3cc(C)no3)ccc2C)CC1` the “hERG current change (%, negative = inhibition) at 10uM” value was -61.3%. For `CCCCn1c(SCc2ccccn2)nc2c1c(=O)n(C)c(=O)n2C`, the “hERG current change (%, negative = inhibition) at 10uM” value was -8.02%. With `CC(C)Oc1cccc(C(=O)Nc2ccc(N3CCN(S(C)(=O)=O)CC3)cc2)c1` the “hERG current change (%, negative = inhibition) at 10uM” value was -0.708%. For `CCOC(=O)CC1=NN(c2ccccc2)C(=O)/C1=C\c1ccc(N(C)C)cc1`, the “hERG current change (%, negative = inhibition) at 10uM” value was 24.6%. For `O=[N+]([O-])c1cccc(C(=NCc2ccccc2)NO)c1`, the “hERG current change (%, negative = inhibition) at 10uM” value was 15.9%. In the case of `Clc1ccc(C2=C3CCCCn4c(-c5ccccc5)c[n+](c43)C2)cc1.[Br-]`, the “hERG current change (%, negative = inhibition) at 10uM” value was -82.1%. `O=C(Nc1ccc(F)cc1)NC1CCN(Cc2ccccc2)CC1` was tested, and the “hERG current change (%, negative = inhibition) at 10uM” value was -36.7%. `O=C1CN(C(=O)COc2ccc(F)cc2Br)c2ccccc2N1` was tested, and the “hERG current change (%, negative = inhibition) at 10uM” value was -29.9%. In the case of `O=C(Nc1c[nH]c(=O)[nH]c1=O)c1ccc([N+](=O)[O-])cc1`, the “hERG current change (%, negative = inhibition) at 10uM” value was 10%. In the case of `Cc1ccc2c(c1)NCCO2`, the “hERG current change (%, negative = inhibition) at 10uM” value was 4.46%. `O=C1c2oc3ccc(Br)cc3c(=O)c2C(c2cccc(F)c2)N1CCO` (stereo not drawn) was tested, and the “hERG current change (%, negative = inhibition) at 10uM” value was -1.34%.
